The panel holds about 83,000 compounds, 20% with a hit somewhere; the sample as a whole holds those more often.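 Single-concentration screen, 48 h exposure, 96-well plates. Endpoint: percent growth. Below 10 = active.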 Unmarked numbers belong to inactive results. The source made the active and inactive calls.

This assay deals with SNB-75 CNS. The assay is described as follows: NCI-60 one-dose screen, 48 h (100 = growth as untreated, 0 = no growth, -100 = all killed). To be noted: 10 µM unless noted. How it is done: Growth inhibition of the SNB-75 human tumor cell line is measured as a screen for anti-cancer activity. Cells are grown in 96 well plates and exposed to the test compound for 48 hours. Compounds are tested at a single concentration, which is 10^-5 M for most compounds. The reported endpoint is percent growth (GI% or GIPRCNT), where numbers from 0 - 100% represent growth inhibition, and numbers from -100% - 0 represent cell death. For example, a value of 40 represents 60% growth inhibition. A value of 0 means no net growth occurred over the course of the experiment. A value of -40 indicates 40% of cells at the beginning of the experiment died by the end of the experiment. A value of -100 means all cells are dead at the end of the experiment.
NCI-60 Human Tumor Cell Lines Screen was performed using the standard one-dose NCI protocol, which is described in more detail at https://dtp.cancer.gov/discovery_development/nci-60/default.htm.
Compounds with GIPRCNT values below 10 were considered active. Activity score was based on GIPRCNT using the following formula: […]
Score is 0 for GIPRCNT values of 100 or above, 50 for GIPRCNT values of 0, and 100 for GIPRCNT values of -100.
With `COc1ccccc1C(=O)/C=C/c1ccccc1`, the growth is 88.5%. Regarding `COc1ccc(C2C3=C(COC3=O)N(CCO)c3cc4c(cc32)CCC4)cc1` (stereo not given), the growth was 42.4%. The figure for `Cc1[nH]c2ccccc2c(=O)c1CC=C(Cl)Cl` is 63.1%. On to `COC(=O)C1=Nc2ccc(F)cc2/C1=C/c1sc(=S)[nH]c1O`, for which the growth was 11.6%. On to `COC(=O)/C(=C\c1c(-c2ccccc2)[nH]c2ccccc12)S(C)(=O)=O`, for which the growth is -4.33% (active). The result for `O=C(/C=C/c1ccc(F)cc1)c1ccc(Nc2nc(NCCO)nc(Nc3ccc(Cl)cc3)n2)cc1` reads 81.4%.

For the compound `COc1c(B(O)O)cccc1-c1nc2ccc3[nH]ncc3c2c2c1C1CCC2C1` (stereo not given), the growth is 2.23% (active). The figure for `COc1cccc(/C=C/C(=O)c2c(C)nc3ccccc3c2/C=C/c2ccccc2)c1OC` is 9.19% (active); for `COC(=O)/C(CCC=C(C)C)=C1\[C@@H](OC(C)=O)C[C@@]2(C)[C@H]1C[C@@H](O)[C@H]1[C@@]3(C)CC[C@H](NCCCNCCCCNCCCN)[C@@H](C)[C@@H]3CC[C@@]12C` it is 93.4%; for `COc1ccc(/C(C#N)=C/c2nc3c(N4CCOCC4)nc(Cl)nc3n2C)cc1OC` it is -7.9% (active).

Take `CCN1C(=O)N(CC)C2Nn3c(s/c(=C\c4ccccc4F)c3=O)=NC21` (stereo not given): the growth is 55.1%. The figure for `OCCNc1nc(Nc2ccc(C3=NN(c4cc(Cl)cc(Cl)c4)C(c4ccc(C(F)(F)F)cc4)C3)cc2)nc(N2CCOCC2)n1` (stereo not given) is 68.4%; for `Clc1ccc(Nc2nnc(-c3ccc4c(c3)OCO4)o2)cc1` it is 121%. Turning to `COc1ccc(S(=O)(=O)N(Cc2ccc3c(n2)C=CC(C)(C)O3)C2CCC2)cc1OC`, the growth is -12.5% (active). On to `CCOC(=O)C1(Cc2ccccc2)CCN(Cc2cccc(OC)c2O)CC1`, for which the growth was 37.7%. Regarding `O=C(Nc1ccc(Br)cc1F)c1cc(I)ccc1O`, the growth is -9.93% (active). The figure for `CCOC(=O)c1cnc2c(C)cccc2c1Nc1ccc(C(C)=O)cc1` is 32.4%; for `CCCCN1CCN(c2ccc3nc(-c4ccc5nc(-c6ccc(OCC)cc6)[nH]c5c4)[nH]c3c2)CC1` it is 60%. For `CC[C@]1(O)C[C@@H]2CN(CCc3c([nH]c4ccccc34)[C@@](C(=O)OC)(c3cc4c(cc3OC)N(C)[C@H]3[C@@](O)(C(=O)OC)[C@H](OC(=O)CCCBr)[C@]5(CC)C=CCN6CC[C@]43[C@@H]65)C2)C1`, the growth is 13.2%.

Take `CCOC(=O)C1=C(C)N=c2s/c(=C\c3ccccc3O)c(=O)n2C1c1ccc(OC)c2ccccc12` (stereo not given): the growth was -44.2% (active). The figure for `COc1ccc(/C=C/C(=O)c2c(C)nc3ccccc3c2/C=C/c2ccccc2)c(OC)c1` is 81.5%. The result for `CSc1nc2c(c(=O)[nH]1)N=C1c3ccccc3C(=O)C1C(c1ccc(F)cc1)N2` (stereo not given) reads 26.8%; that for `COc1cc(C#N)cc2[nH]c(=O)oc12`, 71.9%; that for `COc1cc(C=C2C(=O)N(C)C(=O)N(C)C2=O)cc(CN2CCCCC2)c1O`, 89.8%. As to `COc1nc2c(c(=O)n1C)N=C1c3ccccc3C(=O)C1C(c1ccccc1)N2` (stereo not given), the growth was 84.6%. Take `S=C1CCCC(=S)N1`: the growth is 99%. The result for `CN1C(=O)N(C)C2Nn3c(s/c(=C4\C(=O)N(CCc5ccccc5)c5ccccc54)c3=O)=NC21` (stereo not given) reads 48.2%; that for `Cc1sc2ncnc(Sc3nc4ccccc4[nH]3)c2c1C`, -85.4% (active); that for `Nc1ccc(C2c3ccccc3Oc3ccccc32)cc1`, 84.5%. As to `COc1c(B(O)O)cccc1-c1nc2ccc3n[nH]c(F)c3c2c2c1CCCC2`, the growth was -10.9% (active). As to `N#Cc1c(N)nc2c(c1N)C(c1ccc(F)cc1)c1ccc(N)cc1O2` (stereo not given), the growth was 86.6%.

With `CCOC(=O)C1=C(C)c2ccc(OC)c(OC)c2C1`, the growth was 89.9%. The result for `COc1cc(C2C3=C(COC3=O)N(CCO)c3cc4c(cc32)CCC4)cc(OC)c1O` (stereo not given) reads 3.02% (active).

Take `O=C1NC(=S)NC(=O)C1=Cc1cn(Cc2cn(Cc3cccc4ccccc34)nn2)c2ccccc12`: the growth is 79.4%.

In the case of `O=C(Cc1ccccc1)NC(c1ccc(Cl)cc1)c1c(O)ccc2ccccc12` (stereo not given), the growth is 40%.

For the compound `O=C(Nc1ccc(F)cc1F)c1cc(Br)ccc1O`, the growth is -17.9% (active). As for `CCC1=C[C@@H]2CN(C1)Cc1c([nH]c3ccccc13)[C@@](C(=O)OC)(c1cc3c(cc1OC)N(C)[C@H]1[C@@](O)(C(=O)OC)[C@H](OC(C)=O)[C@]4(CC)[C@@H]5C[C@@H]5CN5CC[C@]31[C@@H]54)C2`, the growth is 3.05% (active). The figure for `Cc1sc2ncn(CC(=O)Nc3ccc(S(N)(=O)=O)cc3)c(=O)c2c1C` is 86.1%.

Consider `COc1cc(C(=O)O/N=C(\N)Cc2cccc3ccccc23)cc(OC)c1OC`, for which the growth is -19.4% (active). As to `O=c1oc2ccc(I)cc2c(=O)n1-c1ccc(F)cc1F`, the growth is -13.4% (active).

The values are drawn from PubChem BioAssay (NCI).
